From PubChem BioAssay (Tox21)
Where “and” joins values, the source holds several entries; their conditions need not be identical. Equal entries are not always repeated. Inconclusive results are not listed. Where a call stands in place of a potency, no number is given. Where a structure was tested more than once in an assay, its records may differ in their call. Calls of active or inactive are those of the source. Unless noted, calls come from the whole dose curve; as a rule, active = well fitted curve in the direction sought with a large enough effect in the repeat runs; inconclusive = weak or mixed curves; inactive = no such curve, though single readings can be large; an effect the other way counts as inactive or inconclusive.

How the values were obtained:
[1] = target: Acetylcholinesterase (Homo sapiens) (UniProt P22303); test: Acetylcholinesterase (AChE) small molecule antagonists: colormetric cell-based qHTS assay (AID 1347395; calls by dose curve; note: nearly all actives have a fitted effect of over 30% in size; note: potency is the fitted concentration of half-maximal effect)
Procedure, shortened: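 SH-SY5Y cells, plated overnight at 37 C, were exposed to compounds for 30 min at 37 C and 5% CO2. Acetylthiocholine plus DTNB was then added, and thiocholine from endogenous AChE was quantified colorimetrically after 90 min at 37 C.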

[2] = target: Acetylcholinesterase (Homo sapiens) (UniProt P22303); test: Acetylcholinesterase (AChE) small molecule antagonists: enzyme-based qHTS assay with human liver microsomes (AID 1347399; calls by dose curve; note: nearly all actives have a fitted effect of over 60% in size; note: potency is the fitted concentration of half-maximal effect); details: Potency: qHTS inhibition
Procedure, shortened: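 Recombinant human AChE (50 mU/mL in the enzyme mix) and human liver microsomes (0.25 mg/mL final) were preincubated with compound and NADPH (0.25 mg/mL final) for 30 min at 37 C. Acetylthiocholine/DTNB was then added; thiocholine was read colorimetrically after 10 min at room temperature.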

[3] = target: Cytochrome P450 2C19 (Homo sapiens) (UniProt P33261); test: Cytochrome P450 Family 2 Subfamily C Member 19 (CYP2C19) small molecule antagonists: luciferase reporter qHTS assay (AID 1671197); note: nearly all actives have a fitted effect of over 65% in size; note: potency is the fitted concentration of half-maximal effect
Procedure, shortened: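 P450-Glo CYP2C19 system: enzyme-substrate mix with compound 10 min at room temperature, then NADPH regeneration solution, 1 h at 37C. Proluciferin-to-luciferin conversion detected by luminescence after 20 min with detection reagent; ketoconazole as positive control.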

[4] = target: Cytochrome P450 1A2 (Homo sapiens) (UniProt P05177); test: Cytochrome P450 Family 1 Subfamily A Member 2 (CYP1A2) small molecule antagonists: luciferase reporter qHTS assay (AID 1671199); note: nearly all actives have a fitted effect of over 50% in size; note: potency is the fitted concentration of half-maximal effect
Procedure, shortened: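 CYP1A2 turnover of a luminogenic substrate was quantified after 1 h with NADPH regeneration at room temperature. Furafylline served as positive control.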

[5] = target: Voltage-gated inwardly rectifying potassium channel KCNH2 (Homo sapiens) (UniProt Q12809); test: Human Ether-a-go-go-Related Gene (hERG) channel small molecule antagonists: fluorescence cell-based qHTS assay (AID 1671200); note: nearly all actives have a fitted effect of over 50% in size; note: potency is the fitted concentration of half-maximal effect
Procedure, shortened: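 U2OS cells expressing the channel were plated at 1000 cells/well, incubated overnight at 37 C, then loaded with FluxOR II thallium-sensitive dye for 1 h at room temperature in the dark, with a further 10 min at room temperature before stimulation.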

[6] = target: Acetylcholinesterase (Homo sapiens) (UniProt P22303); test: Acetylcholinesterase (AChE) small molecule antagonists: enzyme-based qHTS assay (AID 1347397; calls by dose curve; note: nearly all actives have a fitted effect of over 55% in size); details: Potency: AChE enzyme activity inhibition
Procedure, shortened: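 Human recombinant acetylcholinesterase; substrate acetylthiocholine; thiocholine quantified with DTNB (colorimetric). Compound preincubation 30 min RT; reaction 10 min RT.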

[7] = target: Acetylcholinesterase (Homo sapiens) (UniProt P22303); test: Acetylcholinesterase (AChE) small molecule antagonists: fluorescence cell-based qHTS assay (AID 1347398; calls by dose curve; note: nearly all actives have a fitted effect of over 50% in size; note: potency is the fitted concentration of half-maximal effect); details: Potency: AChE activity
Procedure, shortened: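 Thiocholine generated from acetylthiocholine by SH-SY5Y cell AChE is detected with Thiolite Green (Ex/Em 490/520 nm) after 40 min at room temperature, following 30 min compound pretreatment at 37 C.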

[8] = target: Cytochrome P450 2D6 (Homo sapiens) (UniProt P10635); test: Cytochrome P450 Family 2 Subfamily D Member 6 (CYP2D6) small molecule antagonists: luciferase reporter qHTS assay (AID 1671196); note: nearly all actives have a fitted effect of over 50% in size; note: potency is the fitted concentration of half-maximal effect
Procedure, shortened: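 Luminescence (RLU), read 20 min after detection reagent, indicated CYP2D6 conversion of proluciferin to luciferin during a 1 h NADPH-dependent reaction at room temperature.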

[9] = target: Cytochrome P450 2C9 (Homo sapiens) (UniProt P11712); test: Cytochrome P450 Family 2 Subfamily C Member 9 (CYP2C9) small molecule antagonists: luciferase reporter qHTS assay (AID 1671198); note: nearly all actives have a fitted effect of over 50% in size; note: potency is the fitted concentration of half-maximal effect
Procedure, shortened: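 CYP2C9 activity was measured with a P450-Glo proluciferin substrate. Enzyme–substrate mix was held with compound for 10 min at room temperature, then NADPH regeneration solution was added for 1 h at 37C. Luciferin product was read as luminescence.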

[10] = target: Cytochrome P450 3A4 (Homo sapiens) (UniProt P08684); test: Cytochrome P450 Family 3 Subfamily A Member 4 (CYP3A4) small molecule antagonists: luciferase reporter qHTS assay (AID 1671201); note: nearly all actives have a fitted effect of over 50% in size; note: potency is the fitted concentration of half-maximal effect
Procedure, shortened: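 P450-Glo CYP3A4 system with proluciferin substrate; compounds preincubated 10 min RT with enzyme-substrate mix, then NADPH regeneration added for 1 h RT. Detection reagent 20 min, luminescence read as relative luminescence units.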

Chain of Cytochrome P450 1A2 (Homo sapiens) (P05177 whole entry, looked up): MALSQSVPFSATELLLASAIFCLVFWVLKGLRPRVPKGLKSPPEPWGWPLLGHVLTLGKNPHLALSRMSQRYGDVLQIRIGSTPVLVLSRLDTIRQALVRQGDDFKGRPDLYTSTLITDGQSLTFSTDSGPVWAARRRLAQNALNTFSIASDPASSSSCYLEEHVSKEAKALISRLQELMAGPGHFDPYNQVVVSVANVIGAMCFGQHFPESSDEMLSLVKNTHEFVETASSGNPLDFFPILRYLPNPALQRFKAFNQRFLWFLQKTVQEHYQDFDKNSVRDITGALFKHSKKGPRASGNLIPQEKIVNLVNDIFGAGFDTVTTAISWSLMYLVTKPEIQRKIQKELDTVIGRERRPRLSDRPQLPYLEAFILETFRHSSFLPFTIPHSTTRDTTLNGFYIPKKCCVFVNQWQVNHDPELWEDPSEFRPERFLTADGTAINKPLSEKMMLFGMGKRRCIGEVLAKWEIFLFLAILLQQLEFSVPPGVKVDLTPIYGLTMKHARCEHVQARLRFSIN
Chain of Cytochrome P450 3A4 (Homo sapiens) (P08684 whole entry, looked up): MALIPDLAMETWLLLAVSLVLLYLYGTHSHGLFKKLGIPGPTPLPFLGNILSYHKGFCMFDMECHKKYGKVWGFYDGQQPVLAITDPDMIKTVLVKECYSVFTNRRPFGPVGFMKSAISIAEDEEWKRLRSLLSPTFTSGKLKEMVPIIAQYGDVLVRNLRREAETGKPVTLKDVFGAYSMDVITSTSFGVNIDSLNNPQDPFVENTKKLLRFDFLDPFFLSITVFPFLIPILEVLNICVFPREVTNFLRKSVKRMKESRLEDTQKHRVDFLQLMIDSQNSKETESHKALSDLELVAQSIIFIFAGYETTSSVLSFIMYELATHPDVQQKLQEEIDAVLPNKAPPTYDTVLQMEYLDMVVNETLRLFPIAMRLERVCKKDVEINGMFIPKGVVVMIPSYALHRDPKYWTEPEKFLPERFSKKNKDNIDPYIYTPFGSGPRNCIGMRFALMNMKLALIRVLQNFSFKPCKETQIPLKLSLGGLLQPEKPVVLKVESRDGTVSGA
Chain of Acetylcholinesterase (Homo sapiens) (P22303 whole entry, looked up): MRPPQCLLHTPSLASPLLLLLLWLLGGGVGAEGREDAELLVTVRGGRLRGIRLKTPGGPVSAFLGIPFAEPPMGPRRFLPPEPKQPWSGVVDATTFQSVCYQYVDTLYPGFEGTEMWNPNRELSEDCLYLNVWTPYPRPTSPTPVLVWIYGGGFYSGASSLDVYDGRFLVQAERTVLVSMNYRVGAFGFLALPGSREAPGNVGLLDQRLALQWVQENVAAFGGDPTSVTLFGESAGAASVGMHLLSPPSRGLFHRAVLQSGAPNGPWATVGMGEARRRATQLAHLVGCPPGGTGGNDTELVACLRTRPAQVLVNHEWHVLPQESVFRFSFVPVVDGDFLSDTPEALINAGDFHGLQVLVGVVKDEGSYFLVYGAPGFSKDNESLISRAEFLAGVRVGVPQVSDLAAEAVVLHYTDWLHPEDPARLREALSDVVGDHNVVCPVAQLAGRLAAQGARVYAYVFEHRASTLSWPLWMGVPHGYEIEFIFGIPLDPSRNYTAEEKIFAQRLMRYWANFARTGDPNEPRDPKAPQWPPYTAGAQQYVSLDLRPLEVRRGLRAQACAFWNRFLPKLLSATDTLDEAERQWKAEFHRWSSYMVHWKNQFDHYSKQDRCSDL
Chain of Cytochrome P450 2C19 (Homo sapiens) (P33261 whole entry, looked up): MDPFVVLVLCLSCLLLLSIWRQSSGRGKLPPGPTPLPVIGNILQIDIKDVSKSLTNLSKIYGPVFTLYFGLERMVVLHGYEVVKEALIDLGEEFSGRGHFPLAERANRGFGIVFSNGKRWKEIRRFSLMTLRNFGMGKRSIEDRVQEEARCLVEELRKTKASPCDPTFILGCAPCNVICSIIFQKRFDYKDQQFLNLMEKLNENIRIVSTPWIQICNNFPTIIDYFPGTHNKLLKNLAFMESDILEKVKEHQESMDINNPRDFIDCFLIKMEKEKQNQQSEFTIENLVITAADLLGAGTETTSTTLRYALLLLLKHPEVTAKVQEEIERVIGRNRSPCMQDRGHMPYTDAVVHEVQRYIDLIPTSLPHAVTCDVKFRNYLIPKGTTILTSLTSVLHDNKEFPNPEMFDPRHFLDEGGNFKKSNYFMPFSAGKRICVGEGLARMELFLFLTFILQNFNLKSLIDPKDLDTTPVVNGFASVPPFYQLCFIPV
Chain of Cytochrome P450 2C9 (Homo sapiens) (P11712 whole entry, looked up): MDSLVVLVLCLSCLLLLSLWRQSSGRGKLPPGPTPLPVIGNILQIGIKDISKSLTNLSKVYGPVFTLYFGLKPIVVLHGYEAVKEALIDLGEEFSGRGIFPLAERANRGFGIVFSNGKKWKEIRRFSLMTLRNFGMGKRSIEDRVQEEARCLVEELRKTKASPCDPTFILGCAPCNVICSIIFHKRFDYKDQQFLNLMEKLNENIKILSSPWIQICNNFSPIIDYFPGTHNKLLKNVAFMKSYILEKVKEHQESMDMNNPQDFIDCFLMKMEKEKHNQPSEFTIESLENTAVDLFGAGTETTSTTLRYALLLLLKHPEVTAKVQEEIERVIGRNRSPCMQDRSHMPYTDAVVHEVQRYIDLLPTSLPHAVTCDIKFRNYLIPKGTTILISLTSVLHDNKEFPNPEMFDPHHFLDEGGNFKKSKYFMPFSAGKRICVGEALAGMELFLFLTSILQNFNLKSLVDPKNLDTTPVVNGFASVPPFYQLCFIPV
Chain of Cytochrome P450 2D6 (Homo sapiens) (P10635 whole entry, looked up): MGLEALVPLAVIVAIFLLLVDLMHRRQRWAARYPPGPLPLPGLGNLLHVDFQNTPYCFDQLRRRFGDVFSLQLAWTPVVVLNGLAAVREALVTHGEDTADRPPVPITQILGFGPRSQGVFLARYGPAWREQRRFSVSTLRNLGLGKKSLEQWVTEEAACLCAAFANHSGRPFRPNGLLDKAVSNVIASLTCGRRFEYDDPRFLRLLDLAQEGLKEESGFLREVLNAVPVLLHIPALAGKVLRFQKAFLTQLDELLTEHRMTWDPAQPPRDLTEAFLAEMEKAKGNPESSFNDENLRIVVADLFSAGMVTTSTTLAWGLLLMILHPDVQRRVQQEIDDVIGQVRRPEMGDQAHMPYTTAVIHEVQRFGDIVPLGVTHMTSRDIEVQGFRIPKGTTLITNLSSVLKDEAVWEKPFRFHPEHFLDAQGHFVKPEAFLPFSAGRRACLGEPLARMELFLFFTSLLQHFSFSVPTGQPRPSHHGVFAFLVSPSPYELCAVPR
Chain of Voltage-gated inwardly rectifying potassium channel KCNH2 (Homo sapiens) (Q12809 whole entry, looked up): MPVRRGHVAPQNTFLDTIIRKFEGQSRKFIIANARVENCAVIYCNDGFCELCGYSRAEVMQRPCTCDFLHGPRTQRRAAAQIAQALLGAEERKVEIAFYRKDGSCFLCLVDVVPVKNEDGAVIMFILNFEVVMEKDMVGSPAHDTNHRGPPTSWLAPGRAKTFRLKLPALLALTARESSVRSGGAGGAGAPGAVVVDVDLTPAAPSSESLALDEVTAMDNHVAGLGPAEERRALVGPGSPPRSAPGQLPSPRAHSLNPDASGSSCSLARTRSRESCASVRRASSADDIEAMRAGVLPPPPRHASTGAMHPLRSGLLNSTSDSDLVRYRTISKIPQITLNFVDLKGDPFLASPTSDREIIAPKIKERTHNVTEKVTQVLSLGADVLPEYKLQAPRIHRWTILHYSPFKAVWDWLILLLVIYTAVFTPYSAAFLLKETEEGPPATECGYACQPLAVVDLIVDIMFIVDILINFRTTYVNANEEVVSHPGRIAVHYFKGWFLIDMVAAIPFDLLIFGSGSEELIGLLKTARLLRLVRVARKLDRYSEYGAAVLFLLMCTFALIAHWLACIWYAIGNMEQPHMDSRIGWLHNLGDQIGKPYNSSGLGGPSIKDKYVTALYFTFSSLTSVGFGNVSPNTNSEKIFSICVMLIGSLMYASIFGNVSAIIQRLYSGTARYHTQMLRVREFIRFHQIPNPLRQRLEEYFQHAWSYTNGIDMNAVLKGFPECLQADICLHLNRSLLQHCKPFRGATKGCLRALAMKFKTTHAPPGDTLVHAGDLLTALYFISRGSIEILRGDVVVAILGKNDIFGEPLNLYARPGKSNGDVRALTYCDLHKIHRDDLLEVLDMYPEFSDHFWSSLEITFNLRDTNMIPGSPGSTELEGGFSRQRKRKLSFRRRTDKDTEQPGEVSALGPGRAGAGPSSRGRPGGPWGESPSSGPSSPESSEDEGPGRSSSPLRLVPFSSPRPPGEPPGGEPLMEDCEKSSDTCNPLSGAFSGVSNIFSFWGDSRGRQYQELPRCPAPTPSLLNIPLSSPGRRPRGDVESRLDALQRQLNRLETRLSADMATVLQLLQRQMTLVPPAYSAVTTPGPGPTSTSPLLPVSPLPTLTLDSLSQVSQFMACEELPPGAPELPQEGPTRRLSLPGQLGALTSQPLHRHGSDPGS

Structure (SMILES)	Potency [1]	Potency [2]	Potency [3]	Potency [4]	Potency [5]	Potency [6]	Potency [7]	Potency [8]	Potency [9]	Potency [10]
CCOC(=O)C(C)OC(=O)c1cc(Oc2ccc(C(F)(F)F)cc2Cl)ccc1[N+](=O)[O-] (configuration not stated)	inactive	inactive	6.3 µM (active) and 6.33 µM (active)	inactive	inactive					
CC(C)NC(C)C		inactive	inactive	inactive	inactive	inactive	inactive	inactive	inactive	
CCCCOCCOP(=O)(OCCOCCCC)OCCOCCCC	inactive	inactive	7.98 µM (active) and 8.94 µM (active)		inactive	inactive			8.95 µM (active) and 15.9 µM (active)	8.95 µM (active) and 15.9 µM (active)
c1ccc(NNc2ccccc2)cc1	inactive	inactive	inactive	32 µM (active) and 12.6 µM (active)			inactive	inactive	71.7 µM (active) and inactive	inactive
CNC(=O)N(C)c1nnc(C(C)(C)C)s1	inactive	inactive	39.9 µM (active) and inactive	39.9 µM (active)	inactive		inactive	inactive		inactive
CC(C)Oc1cc(-n2nc(C(C)(C)C)oc2=O)c(Cl)cc1Cl		inactive	7 µM (active) and 3.99 µM (active)	1.4 µM (active) and 2.83 µM (active)		inactive	inactive	inactive	27.9 µM (active) and 25.2 µM (active)	inactive
C1=Cc2cccc3cccc1c23	inactive	inactive		31.2 µM (active) and 25.2 µM (active)				inactive	inactive	inactive
COP(=O)(OC)OC		inactive	9.01 µM (active) and inactive	35.9 µM (active) and inactive		inactive	inactive	inactive	32 µM (active) and inactive	16 µM (active) and inactive
CCC(C)(C)c1ccc(O)cc1	inactive	inactive	inactive	inactive			inactive	inactive	71.8 µM (active) and 63.3 µM (active)	inactive
Cc1cc(C)cc(C)c1	inactive	inactive	inactive	inactive	inactive			inactive	inactive	inactive
O=C(NC(=O)c1c(F)cccc1F)Nc1ccc(Cl)cc1	inactive	inactive	inactive	35.6 µM (active)	inactive		inactive	inactive		
c1nc[nH]n1	inactive	inactive	inactive	62 µM (active) and 71 µM (active)	inactive		inactive	inactive	inactive	inactive
Oc1cc(Cl)ccc1Cl	inactive	inactive	inactive	36.6 µM (active) and 31.7 µM (active)				inactive		inactive
CC1(C)C(C=C(Cl)Cl)C1C(=O)OC(C#N)c1cccc(Oc2ccccc2)c1 (configuration not stated)	inactive	inactive	17.8 µM (active) and 24.5 µM (active)	inactive	inactive		inactive	inactive		inactive
c1ccc(P(c2ccccc2)c2ccccc2)cc1	inactive	inactive	10.2 µM (active) and 7.1 µM (active)	inactive		inactive				
C=CCc1ccc(OC)cc1	inactive	inactive	inactive					5.47 µM (active) and inactive	inactive	
COC(=O)c1sccc1S(=O)(=O)NC(=O)Nc1nc(C)nc(OC)n1		inactive	81.3 µM (active)	inactive	inactive	inactive	inactive	inactive	inactive	
CCCCCCCCOC(=O)c1ccccc1C(=O)OCCCCCCCC	inactive	inactive	50.1 µM (active) and inactive					inactive		
CN(C)c1ccc(C(=O)c2ccc(N(C)C)cc2)cc1	inactive	inactive	8.85 µM (active) and 8.94 µM (active)	17.7 µM (active) and 14.2 µM (active)			inactive	inactive and 35.6 µM (active)	31.7 µM (active)	
CC(C)(OOC(C)(C)c1ccccc1)c1ccccc1	inactive	inactive	35.1 µM (active) and 6.33 µM (active)	inactive				35.1 µM (active) and inactive		
Cc1ccc2c(c1N)C(=O)c1ccccc1C2=O	inactive	inactive	2.8 µM (active) and 5.03 µM (active)	443 nM (active) and 633 nM (active)	inactive		inactive	702 nM (active) and 5.64 µM (active)	2.22 µM (active) and 3.99 µM (active)	inactive

Structure (SMILES)	Potency [1]	Potency [2]	Potency [3]	Potency [4]	Potency [5]	Potency [6]	Potency [7]	Potency [8]	Potency [9]	Potency [10]
CCCCNC(=O)n1c(NC(=O)OC)nc2ccccc21	inactive	inactive	79.3 µM (active)	25.1 µM (active) and 28.3 µM (active)			inactive	inactive		
CC(C)(c1cc(Cl)c(O)c(Cl)c1)c1cc(Cl)c(O)c(Cl)c1	inactive	inactive	35.6 µM (active) and 28.3 µM (active)	inactive	inactive			inactive		
O=P(Oc1ccccc1)(Oc1ccccc1)Oc1ccccc1	19.9 µM (active) and 20 µM (active)	35.4 µM (active) and 71 µM (active)	2.81 µM (active) and 5.64 µM (active)	9.98 µM (active) and 11.2 µM (active)	21.8 µM (active) and 38.9 µM (active)			inactive		
CCCCC(CC)COC(=O)c1ccc(C(=O)OCC(CC)CCCC)c(C(=O)OCC(CC)CCCC)c1 (configuration not stated)		inactive	inactive	inactive	inactive	inactive	inactive	inactive	inactive	inactive
Nc1ccc(-c2ccccc2)cc1	inactive	inactive	11.6 µM (active) and 11.2 µM (active)	1.83 µM (active) and 6.33 µM (active)	inactive			35.6 µM (active)	13 µM (active) and 12.6 µM (active)	6.5 µM (active) and 20 µM (active)
CC(O)CCO (configuration not stated)	inactive	inactive	inactive and 71 µM (active)	inactive			inactive	32 µM (active) and inactive	inactive	inactive
CCCCCCCCCCCOC(=O)c1ccccc1C(=O)OCCCCCCCCCCC		inactive	inactive	inactive	inactive	inactive	inactive	inactive	inactive	inactive
Cc1cccc(N)c1N		inactive	38.6 µM (active) and 35.6 µM (active)	7.7 µM (active) and 14.2 µM (active)	inactive	inactive	inactive	61.2 µM (active) and 17.8 µM (active)	34.4 µM (active) and 35.6 µM (active)	3.86 µM (active) and 11.2 µM (active)
C#CCOS(=O)OC1CCCCC1Oc1ccc(C(C)(C)C)cc1 (configuration not stated)	inactive	inactive	895 nM (active) and 710 nM (active)	8.95 µM (active) and 8.94 µM (active)				22.5 µM (active) and 22.4 µM (active)	503 nM (active) and 502 nM (active)	
CNC(=O)Oc1cccc2c1OC(C)(C)O2	1.04 µM (active) and 399 nM (active)	10.4 µM (active) and 5.03 µM (active)	36.9 µM (active) and 71 µM (active)	35.6 µM (active)	inactive		826 nM (active) and 224 nM (active)	inactive		inactive
CCOc1cc(C=O)ccc1O		inactive	inactive	40 µM (active) and 39.9 µM (active)		inactive	inactive	inactive	inactive	
Oc1ccc(-c2ccccc2)cc1	inactive	inactive	35.1 µM (active) and 35.6 µM (active)	11.1 µM (active) and 11.2 µM (active)	inactive		inactive	31.3 µM (active)	39.4 µM (active)	inactive
Nc1ccncc1	inactive	inactive	inactive			inactive		inactive		inactive
C=CCN(CC=C)C(=O)C(Cl)Cl	inactive	inactive	inactive	inactive	inactive		inactive	inactive	inactive	inactive
Oc1cc(Cl)c(Cl)cc1Cl	inactive	inactive	inactive	22.3 µM (active) and 20 µM (active) and 22.4 µM (active)			inactive	inactive	inactive	
Brc1ccc(Oc2cc(Br)c(Br)cc2Br)c(Br)c1	inactive	inactive	1.78 µM (active) and 1.27 µM (active)	31.7 µM (active) and 32 µM (active)	inactive		inactive	35.6 µM (active) and inactive	31.7 µM (active) and 18 µM (active)	inactive
Cc1ccc(OP(=O)(Oc2ccc(C)cc2)Oc2ccc(C)cc2)cc1		inactive	3.99 µM (active) and 5.03 µM (active)	7.09 µM (active) and 7.1 µM (active)		inactive	inactive	inactive	7.09 µM (active) and 8.94 µM (active)	7.09 µM (active) and 10 µM (active)
C=CCc1ccc2c(c1)OCO2		inactive	inactive	28.3 µM (active)	inactive		inactive	inactive		inactive
c1ccc(N=Nc2ccccc2)cc1		inactive	inactive	25.7 µM (active) and 10 µM (active)	inactive		inactive	14.4 µM (active) and inactive	inactive	
C=C(C)[C@H]1Cc2c(ccc3c2O[C@@H]2COc4cc(OC)c(OC)cc4[C@@H]2C3=O)O1		inactive		inactive	inactive	inactive		inactive and 38.9 µM (active)	5.09 µM (active) and 6.33 µM (active) and 9.77 µM (active)	
